Assay outcomes as filed in PubChem BioAssay.
KDM5B inhibitor = inhibitors of human KDM5B histone demethylase; KDM5B demethylase, FDH-coupled NADH fluorescence (FDH is formaldehyde dehydrogenase); AID 1347165; 2.6% of 220,000 active; Potency, µM (series often up to 57.7 µM), most hits filed as inhibitors; active = well fitted inhibition curve with a large enough effect; also: 0% is about no effect; nearly all actives have a fitted effect of over 70% in size
Target sequence (Q9UGL1 whole entry, looked up): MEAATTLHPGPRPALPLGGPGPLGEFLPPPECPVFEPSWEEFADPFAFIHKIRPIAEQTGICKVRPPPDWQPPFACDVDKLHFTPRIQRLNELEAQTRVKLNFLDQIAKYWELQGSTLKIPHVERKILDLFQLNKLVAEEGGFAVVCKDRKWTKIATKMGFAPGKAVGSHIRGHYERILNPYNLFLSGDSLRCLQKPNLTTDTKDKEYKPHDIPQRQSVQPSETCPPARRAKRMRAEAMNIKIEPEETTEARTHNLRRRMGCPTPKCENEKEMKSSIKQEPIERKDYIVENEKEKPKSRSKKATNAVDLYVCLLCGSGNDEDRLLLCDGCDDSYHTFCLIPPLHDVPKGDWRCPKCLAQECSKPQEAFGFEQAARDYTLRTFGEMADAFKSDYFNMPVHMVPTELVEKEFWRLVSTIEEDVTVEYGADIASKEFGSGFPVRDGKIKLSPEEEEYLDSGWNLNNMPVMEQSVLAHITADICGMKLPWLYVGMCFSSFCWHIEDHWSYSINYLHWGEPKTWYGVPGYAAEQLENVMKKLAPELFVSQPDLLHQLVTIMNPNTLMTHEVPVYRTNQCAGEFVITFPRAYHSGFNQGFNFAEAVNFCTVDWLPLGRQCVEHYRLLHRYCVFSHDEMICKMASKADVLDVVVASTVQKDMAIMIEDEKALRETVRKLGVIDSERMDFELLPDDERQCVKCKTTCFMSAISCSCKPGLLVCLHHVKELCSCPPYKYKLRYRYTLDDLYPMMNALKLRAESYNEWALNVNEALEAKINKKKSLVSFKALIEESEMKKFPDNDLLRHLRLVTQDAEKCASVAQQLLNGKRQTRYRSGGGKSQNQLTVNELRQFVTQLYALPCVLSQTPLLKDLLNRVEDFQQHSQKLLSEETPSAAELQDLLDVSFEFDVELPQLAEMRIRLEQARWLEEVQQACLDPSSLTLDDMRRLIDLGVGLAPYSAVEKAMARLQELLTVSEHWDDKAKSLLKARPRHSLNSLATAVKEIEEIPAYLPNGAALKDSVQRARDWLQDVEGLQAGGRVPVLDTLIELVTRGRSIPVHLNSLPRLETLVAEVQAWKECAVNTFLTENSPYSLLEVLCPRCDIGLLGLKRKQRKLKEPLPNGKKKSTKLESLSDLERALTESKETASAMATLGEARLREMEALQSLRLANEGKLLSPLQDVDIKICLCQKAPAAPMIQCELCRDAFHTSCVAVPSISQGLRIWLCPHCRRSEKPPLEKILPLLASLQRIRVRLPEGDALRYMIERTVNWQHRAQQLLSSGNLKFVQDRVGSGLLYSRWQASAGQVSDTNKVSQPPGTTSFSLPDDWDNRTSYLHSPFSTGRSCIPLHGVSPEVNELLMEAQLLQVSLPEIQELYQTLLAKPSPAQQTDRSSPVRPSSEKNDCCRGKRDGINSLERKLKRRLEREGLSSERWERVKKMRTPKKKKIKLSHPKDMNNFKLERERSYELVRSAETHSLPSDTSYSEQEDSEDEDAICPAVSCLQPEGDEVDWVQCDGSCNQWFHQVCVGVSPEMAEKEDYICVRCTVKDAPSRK
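KDM5BΔAP (200 nM final) in 50 mM HEPES pH 7.5, 0.01% Tween-20 was preincubated 10 min at RT with compound over a concentration range. Substrate mix (H3K4me3 12.5 µM, α-KG 25 µM, Fe²⁺, ascorbate, NAD⁺, FDH) was added, and NADH fluorescence change over 30 min gave dose-response curves.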
Starred values were filed as active, the others as inactive. This excerpt belongs to a sample that is enriched for hits. Potency is read from the fitted curve at half-maximal effect.

Cc1ccc(OCC(=O)N2CCN(c3ncccn3)CC2)cc1 was read as KDM5B inhibitor inactive.
`O=C(c1ccc2c(c1)OCO2)N1CCN2C(=O)N(Cc3cccnc3)C[C@H]2C1` gave KDM5B inhibitor inactive.
`COc1ccc(NC(=O)C2CCN(C(=O)c3ncn4c3COC(c3ccccc3)C4)CC2)cc1Cl` (stereo not drawn) gave KDM5B inhibitor inactive.
Screening Cc1ccc(CC(=O)NCCc2c[nH]c3ccc(C)cc23)cc1 returned KDM5B inhibitor inactive.
For OCCNc1cc(N2CCCC(CO)(Cc3ccccc3F)C2)ncn1 (stereo not drawn) the results were KDM5B inhibitor inactive.
Screening O=C(OCc1ccccc1)c1ccc(C(=O)c2ccccc2)cc1 returned KDM5B inhibitor inactive.
Screening COc1ccc2nc3n(c2c1)[C@@H](CNCc1ccccc1)COC3 returned KDM5B inhibitor inactive.
For CC(C)CCn1nc(C(=O)OCC(=O)NC23CC4CC(CC(C4)C2)C3)c2ccccc2c1=O the results were KDM5B inhibitor inactive.
`C[C@@H]1CN(C(=O)c2ccc3c(c2)CCC3)C[C@]1(C)O` gave KDM5B inhibitor inactive.
O=C(COc1cccc(Cl)c1)Nc1ccc(-c2nc3ccccc3o2)cc1 was read as KDM5B inhibitor inactive.
Cn1nnnc1C1CCCN(C(=O)C2CC2)C1 (stereo not drawn) was read as KDM5B inhibitor inactive.
For O=c1c2ccccc2ncn1Cc1ncc(-c2ccc(Cl)cc2)o1 the results were KDM5B inhibitor inactive.
COc1cccc(CN2CCC3(CC2)CN(c2ncccn2)CC3CO)n1 (stereo not drawn) was read as KDM5B inhibitor 22µM*.
`CCC(Oc1ccccc1F)C(=O)Nc1ccccc1Cl` (stereo not drawn) gave KDM5B inhibitor inactive.
For CCCNC(=O)NCC1c2cc(OC)c(OC)cc2CCN1C(=O)NC(C)C (stereo not drawn) the results were KDM5B inhibitor 22µM*.
`CC(NC(=O)CSc1nc(CN2CCOCC2)nc2ccccc12)c1cccc2ccccc12` (stereo not drawn) gave KDM5B inhibitor inactive.
For O=C(c1ccccc1)N1CCCC(c2nc(C3CCOCC3)no2)C1 (stereo not drawn) the results were KDM5B inhibitor inactive.
For NC(=O)c1ccc(CNC(=O)c2ccccc2Nc2ccccc2)cc1 the results were KDM5B inhibitor inactive.
Screening O=C(C1CCCN1c1nc2ncccc2o1)N1CCCC1 (stereo not drawn) returned KDM5B inhibitor 40µM*.
`CCc1ccccc1-n1c(C)nc2cc(C(=O)NCCc3ccc(Cl)cc3)ccc21` gave KDM5B inhibitor inactive.
`CC(C)CN1C(=O)C2(CC(=O)Nc3c2cnn3Cc2ccccc2Cl)c2ccccc21` (stereo not drawn) gave KDM5B inhibitor inactive.
Cc1ccc2[nH]c(=O)cc(C(=O)N3CCOC(CCCC(C)C)C3)c2c1 (stereo not drawn) was read as KDM5B inhibitor 28µM*.
`Cc1noc(-c2ccc3c(c2)OCO3)c1C(=O)NC(C)CCc1ccccc1` (stereo not drawn) gave KDM5B inhibitor 28µM*.
`CCOc1ccccc1NC(=O)Nc1ccc(CN2CCOCC2)cc1` gave KDM5B inhibitor inactive.
Screening Nc1nc(Nc2ccc(F)cc2)sc1C(=O)c1ccccc1Cl returned KDM5B inhibitor inactive.
For Cc1cccc(C(=O)N[C@@H]2CN(Cc3cccnc3)C[C@H]2CN(C)C)c1 the results were KDM5B inhibitor inactive.
`COc1cc(F)ccc1-c1nccc2c(=O)cc(N3CCOCC3)oc12` gave KDM5B inhibitor 35µM*.
Screening CCc1ccc(N2CC(c3noc(-c4ccc(OC)nc4OC)n3)CC2=O)cc1 (stereo not drawn) returned KDM5B inhibitor 35µM*.
For Cc1ccc(CNC(=O)C2CCN(c3cc(C(F)(F)F)ncn3)CC2)cc1 the results were KDM5B inhibitor inactive.
O=C(CCCc1ccccc1)N1CCC2(CC1)CN(c1ccncn1)CC2CO (stereo not drawn) was read as KDM5B inhibitor inactive.
`CC(C)(C)CC(=O)N1CC[C@H]2CC(=O)N(Cc3cccnc3)CC[C@H]2C1` gave KDM5B inhibitor inactive.
`O=C(O)c1ccc2oc(=O)n(Cc3ccccc3)c2c1` gave KDM5B inhibitor inactive.
`CC(C)C[C@H](CO)NC(=O)C[C@@H]1c2nc(NC(=O)c3ccco3)sc2C[C@@H]2[C@](C)(CO)[C@H](O)CC[C@]21C` gave KDM5B inhibitor inactive.
Screening COc1cc(/C=C(\C#N)C(=O)c2ccccc2)ccc1OCc1ccccc1 returned KDM5B inhibitor inactive.
For COc1ccccc1N1CCN(C(=O)CNC(=O)c2ccc(Cl)cc2Cl)CC1 the results were KDM5B inhibitor inactive.
Screening Cc1cc(C(=O)N[C@H]2CCOC[C@H]2C2CCOCC2)cc(C)n1 returned KDM5B inhibitor inactive.
O=C(NCc1cccs1)c1cc(-c2cccnc2)nc2ccc(Br)cc12 was read as KDM5B inhibitor inactive.
O=c1cc(-c2cccnc2)oc2c(NCCc3ccccn3)nccc12 was read as KDM5B inhibitor inactive.
`C[C@@H]1C(=O)O[C@H]2[C@H]1CC[C@@]1(C)Cc3sc(NCCc4ccccn4)nc3[C@@H](C)[C@H]21` gave KDM5B inhibitor inactive.
Screening COc1ccc(NC(=O)c2cc3n(n2)CC(c2ccc4c(c2)OCO4)OC3)cc1OC (stereo not drawn) returned KDM5B inhibitor inactive.
For O=C(Nc1cccc2ccccc12)C(C(=O)Nc1cccc2ccccc12)C12CC3CC(CC(C3)C1)C2 the results were KDM5B inhibitor inactive.
`COCCn1cnc2ccc(-c3cccc(C)c3)nc2c1=O` gave KDM5B inhibitor 40µM*.
CC(Nc1ccc([N+](=O)[O-])cn1)c1ccc(Cl)c(Cl)c1 (stereo not drawn) was read as KDM5B inhibitor inactive.
N#CCSc1ccccc1C(=O)NC1CC1 was read as KDM5B inhibitor inactive.
`O=C(C1CN(C(=O)c2ccc(Cl)c(Cl)c2)c2ccccc2O1)N1CCOCC1` (stereo not drawn) gave KDM5B inhibitor inactive.
`Cn1ncc(CN2CCCC23CCN(c2ccc(C(F)(F)F)cn2)CC3)c1C1CC1` gave KDM5B inhibitor 22µM*.
For CCCc1ncncc1C(=O)N1CCCC2(CC1)CNC(=O)O2 (stereo not drawn) the results were KDM5B inhibitor inactive.
COc1cccc(C(=O)N[C@@H]2CN(c3ncccn3)C[C@H]2CN(C)C)c1 was read as KDM5B inhibitor 32µM*.
Screening CN(Cc1ccccc1)C(=O)C[C@@H]1c2nc(NC(=O)C(C)(C)C)sc2C[C@@H]2[C@](C)(CO)[C@H](O)CC[C@]21C returned KDM5B inhibitor inactive.
`Cc1cc2cc(-c3c(C)noc3C)nc(NCc3ccccc3)c2o1` gave KDM5B inhibitor inactive.
`CCN1CC(CN(C)Cc2cn(-c3ccccc3C)nc2-c2ccc(OC)c(F)c2)CC1=O` (stereo not drawn) gave KDM5B inhibitor inactive.
COc1cccc(NC(=O)C2CCCN(C(=O)c3ccc(OC)c4ccccc34)C2)c1 (stereo not drawn) was read as KDM5B inhibitor inactive.
`O=C(CSc1ncccn1)Nc1nc2cc3c(cc2s1)OCCO3` gave KDM5B inhibitor inactive.
`COc1ccc(CC(=O)Nc2ccc(=O)n3c2[C@@H]2C[C@@H](CN(S(=O)(=O)c4ccc(OC)cc4)C2)C3)cc1` gave KDM5B inhibitor inactive.
Screening Cc1cccc(NC(=O)N2CCCC(c3nnnn3C)C2)c1 (stereo not drawn) returned KDM5B inhibitor inactive.
COCCOC1CN(C2CCN(C(=O)c3cccc4[nH]ccc34)CC2)C12CCCCC2 (stereo not drawn) was read as KDM5B inhibitor 22µM*.
Screening Cc1nc(CC(=O)Nc2cc(Cl)ccc2C)cs1 returned KDM5B inhibitor inactive.
